Test results taken from PubChem BioAssay AID1159580 (chemical genetic matrix, 2015).
Where “and” joins values, the source holds several entries; their conditions need not be identical. Equal values may be shown once. Screen size: about 5,500 compounds; about 2,000 (36%) were called active. Not shown: some 18% with an inconclusive outcome. No stated cut-off is given here; in the data, active means normalized growth mostly below about 0.91 (no sharp cut-off); inconclusive means no clear call, values can overlap the other calls; inactive means mostly above about 0.92. Some of the results follow.

Test: chemical genetic growth profiling, strain panel (AID 1159580);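 further: tested at 20 µM; growth read once vehicle control cultures reached saturation at 30 °C; 1 = growth at the plate median or of vehicle wells; lower values mean less growth of the strain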
Conditions: S. cerevisiae deletion strains, growth OD

Measured: normalized growth

COC(=O)[C@@]1(C)CCC[C@]2(C)c3ccc(O)c(C(C)C)c3CCC12 (stereo not given in full)
inactive: locus YAL021C, strain ccr4, active compounds read low 1.08 | locus YAL026C, strain drs2, active compounds read low 0.929 | locus YBR171W, strain sec66, active compounds read low 0.946 | locus YBR279W, strain paf1, active compounds read low 0.941 | locus YCL069W, strain vba3, active compounds read low 0.977 | locus YCR088W, strain abp1, active compounds read low 0.971 | locus YDL005C, strain med2, active compounds read low 0.944 | locus YDL035C, strain GPR1, active compounds read low 0.912 | locus YDL185W, strain tfp1, active compounds read low 0.956 | locus YDR001C, strain nth1, active compounds read low 0.978 | locus YDR334W, strain swr1, active compounds read low 0.998 | locus YDR335W, strain msn5, active compounds read low 0.965 | locus YDR388W, active compounds read low 0.942 | locus YEL003W, strain gim4, active compounds read low 0.929 | locus YEL037C, strain rad23, active compounds read low 0.988 | locus YEL061C, strain CIN8 (second series), active compounds read low 0.981 | locus YER110C, active compounds read low 1 | locus YER111C, strain swi4, active compounds read low 0.995 | locus YER155C, strain BEM2 (second series), active compounds read low 0.891 | locus YFR010W, strain ubp6, active compounds read low 0.952 | locus YGL078C, strain dbp3, active compounds read low 0.935 | locus YGL227W, strain vid30, active compounds read low 0.97 | locus YGL253W, strain hxk2, active compounds read low 0.951 | locus YGR135W, strain pre9, active compounds read low 0.957 | locus YGR252W, strain gcn5, active compounds read low 0.781 | locus YHR013C, strain ard1, active compounds read low 1.01 | locus YHR079C, strain IRE1 (second series), active compounds read low 0.927 | locus YIL073C, strain SPO22, active compounds read low 1.07 | locus YIR030C, strain dcg1, active compounds read low 0.954 | locus YJL092W, strain hpr5, active compounds read low 0.979 | locus YJL115W, strain asf1, active compounds read low 0.976 | locus YJL154C, strain vps35, active compounds read low 0.981 | locus YJL168C, strain set2, active compounds read low 1 | locus YJR043C, strain POL32, active compounds read low 0.955
active: locus YAL030W, strain snc1, active compounds read low 0.85 | locus YBL061C, strain skt5, active compounds read low 0.617 | locus YBR009C, strain hhf1, active compounds read low 0.364 | locus YBR021W, strain FUR4, active compounds read low 0.646 | locus YBR023C, strain chs3, active compounds read low 0.793 | locus YBR229C, strain ROT2, active compounds read low 0.875 | locus YBR231C, strain swc5, active compounds read low 0.705 | locus YCL011C, strain gbp2, active compounds read low 0.652 | locus YCL016C, strain dcc1, active compounds read low 0.847 | locus YCL029C, strain bik1, active compounds read low 0.804 | locus YDL040C, strain nat1, active compounds read low 0.928 | locus YDL074C, strain BRE1, active compounds read low 0.174 | locus YDL101C, strain DUN1, active compounds read low 0.894 | locus YDL192W, strain arf1, active compounds read low 0.344 | locus YDR069C, strain doa4, active compounds read low 0.89 | locus YDR101C, strain arx1, active compounds read low 0.782 | locus YDR137W, strain rgp1, active compounds read low 0.134 | locus YDR159W, strain sac3, active compounds read low 0.29 | locus YDR162C, strain NBP2, active compounds read low 0.595 | locus YDR195W, strain ref2 0.189 | locus YDR297W, strain sur2, active compounds read low 0.566 | locus YDR318W, strain mcm21, active compounds read low 0.788 | locus YDR392W, strain spt3, active compounds read low 0.283 | locus YDR502C, strain sam2, active compounds read low 0.773 | locus YEL061C, strain CIN8, active compounds read low 0.803 | locus YER015W, strain faa2, active compounds read low 0.793 | locus YER016W, strain bim1, active compounds read low 0.825 | locus YER155C, strain BEM2, active compounds read low 0.128 | locus YER167W, strain BCK2, active compounds read low 0.796 | locus YGL086W, strain mad1, active compounds read low 0.729 | locus YGL167C, strain pmr1, active compounds read low 0.374 | locus YGL173C, strain kem1, active compounds read low 0.832 | locus YGL240W, strain doc1, active compounds read low 0.772 | locus YGL248W, strain PDE1, active compounds read low 0.828 | locus YHR027C, strain rpn1, active compounds read low 0.499 | locus YHR030C, strain SLT2, active compounds read low 0.493 and 0.19 | locus YHR079C, strain IRE1, active compounds read low 0.502 | locus YHR094C, strain hxt1, active compounds read low 0.897 | locus YHR129C, strain ARP1, active compounds read low 0.518 | locus YHR142W, strain chs7, active compounds read low 0.875 | locus YHR200W, strain rpn10, active compounds read low 0.871 | locus YIL066C, strain RNR3, active compounds read low 0.65 | locus YIL125W, strain kgd1, active compounds read low 0.693 | locus YJL095W, strain BCK1 (second series), active compounds read low 0.689 | locus YJL095W, strain BCK1, active compounds read low 0.277 and 0.318 | locus YJL129C, strain trk1, active compounds read low 0.593 | locus YJL134W, strain LCB3, active compounds read low 0.815 | locus YJL164C, strain tpk1, active compounds read low 0.78 | locus YJL166W, strain qcr8, active compounds read low 0.563 | locus YJL187C, strain SWE1 (second series), active compounds read low 0.638 | locus YJL187C, strain SWE1, active compounds read low 0.73
